In PubChem BioAssay (NCATS):
Several values for one entry are separate records, joined by “and”; a condition that tells them apart may be missing. Equal values may be shown once. Results filed as inconclusive are left out. Activity calls are given as the source filed them. Unless noted, calls follow the shape of the dose curve; as a rule, active = well fitted curve in the direction sought with a large enough effect; inconclusive = small, poorly fitted or top-dose-only effect, or another doubt; inactive = no such curve, though single readings can be large; an effect the other way counts as inactive or inconclusive.

Legend:
[1] = target: Glucocorticoid receptor (Homo sapiens) (UniProt P04150); assay: qHTS assay for small molecule agonists of glucocorticoid receptor signaling (AID 588532; active = well fitted curve in the direction sought with a large enough effect in the signal ratio, with a control signal flat; the % refers to the signal ratio;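 also: 100% = dexamethasone at 0.1 µM and 0% = DMSO only wells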); details: HeLa MMTV-bla, beta-lactamase ratio, agonist, 18 h; stronger effect = higher value; percent of dexamethasone control, DMSO zero
Procedure, shortened: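 Agonist-mode qHTS: GRE-driven beta-lactamase in HeLa cells exposed 18 h to titrated compounds (up to 92 uM), then CCF4 ratio read after 2 h at RT; Hill-fitted EC50, efficacy relative to 0.1 uM dexamethasone.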

[2] = target: Vitamin D3 receptor (Homo sapiens) (UniProt P11473); assay: qHTS assay for small molecule agonists of vitamin D receptor signaling (AID 588543; calls by dose curve;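 also: 0% = DMSO basal and 100% = reference agonist control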); details: HEK293T VDR-UAS-bla, beta-lactamase ratio, 16 h; series mostly up to 76.8 µM
Procedure, shortened: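 qHTS in agonist mode: compound titrations stimulate a VDR-driven β-lactamase reporter in HEK293T cells over 16 h at 37 °C. Response normalized to 50 nM 1α,25-dihydroxyvitamin D3 = 100%, DMSO = 0%; Hill fitting gives EC50 and maximal response.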

[3] = qHTS assay for small molecule agonists of the antioxidant response element (ARE) signaling pathway (AID 651741; active = well fitted activation curve with a large enough effect in the signal ratio; the % refers to the signal ratio; also: potency is read from the fitted curve at half-maximal effect; as to activation: % of control where 0% means no effect); details: HepG2 ARE-bla reporter, beta-lactamase FRET ratio, 16 h; series mostly up to 96 µM
Procedure, shortened: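 Beta-lactamase reporter under ARE control in HepG2 cells, 2,000 per well, was induced by 16 h compound treatment at 37 C. Read-out was fluorescence from LiveBLAzer B/G FRET substrate after 2 h at room temperature.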

[4] = qHTS assay for environmental chemicals that activate the Aryl hydrocarbon Receptor (AhR) signaling pathway (AID 651777); details: 1A2-DRE human hepatoma cells, luciferase, 24 h; activation: stronger effect = higher value; also: % of control where 0% means no effect; nearly all actives have a fitted effect of over 15% in size
Procedure, shortened: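 Stable CYP1A2 promoter/DRE-luciferase human hepatoma line treated 24 hr; One-Glo luminescence, 30 min RT.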

[5] = target: Peroxisome proliferator-activated receptor alpha (Homo sapiens) (UniProt Q07869); assay: qHTS assay for small molecule agonists of the peroxisome proliferator-activated receptor alpha (PPARalpha) signaling pathway (AID 651778); details: PathHunter PPARalpha complementation, chemiluminescence, 6 h; max response: stronger effect = higher value; also: potency is read from the fitted curve at half-maximal effect; as to max response: % of control where 0% means no effect
Procedure, shortened: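 Chemiluminescence from complemented enzyme reported PPARalpha activation in cells after 6 hr of compound treatment at 37 C. The detection reagent was incubated for 60 min at room temperature, and compounds were scored as agonists.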

[6] = qHTS assay for small molecule agonists of the antioxidant response element (ARE) signaling pathway measured by Nrf2-dependant transcriptional activity - cell viability counter screen (AID 720653; active = well fitted curve in the direction sought with a large enough effect in the repeat runs; an effect the other way counts as inactive or inconclusive; also: potency is read from the fitted curve at half-maximal effect; as to max response: % is scaled to controls: 0 for no effect and ±100 for the full control effect); details: ARE-bla HepG2 viability, CellTiter-Glo ATP luminescence, 16 h; max response: stronger effect = lower value
Procedure, shortened: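 Cytotoxicity counter screen: intracellular ATP quantified by CellTiter-Glo luminescence in the same ARE-bla HepG2 plates, after 16 h compound exposure and a 2 h beta-lactamase substrate step.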

[7] = qHTS assay for cell viability of HEK293 cells (AID 743288); details: ATP luminescence (CellTiter-Glo), 18 h; max response: stronger effect = lower value; also: nearly all actives have a fitted effect of over 50% in size; also: potency is read from the fitted curve at half-maximal effect
Procedure, shortened: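 Quantitative high-throughput screen: compounds were pinned onto parental HEK293 cells (2,000 per well) after a minimum 5 h settling at 37 C, incubated 18 h at 37 C, and intracellular ATP measured by luciferase luminescence.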

[8] = qHTS assay for cell viability of the p53RE-bla HCT-116 cell line (AID 743292); details: p53RE-bla HCT-116 viability, ATP luminescence, 16 h; series mostly up to 95 µM; also: nearly all actives have a fitted effect of over 55% in size; also: potency is read from the fitted curve at half-maximal effect
Procedure, shortened: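 Readout: CellTiter-Glo luminescence after 30 min RT. Treatment: compounds in DMSO, 16 h, 37 C. Cells: CellSensor p53RE-bla HCT-116, 4,000/well, preincubated 5 h.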

[9] = qHTS assay for small molecule antagonists of peroxisome proliferator-activated receptor delta signaling (AID 588535); details: HEK293T PPARd-UAS-bla, beta-lactamase FRET ratio, 18 h; 460 nm channel;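 also: cells co-treated with a PPAR-delta agonist as stimulator during compound exposure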
Procedure, shortened: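 Titrations were run on PPAR-delta-UAS-bla HEK293T cells in charcoal/dextran-stripped serum, incubated 18 h at 37 C. CCF4 fluorescence (460/530 nm) after 2 h RT; Hill equation yields IC50 and maximal response.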

[10] = target: Vitamin D3 receptor (Homo sapiens) (UniProt P11473); assay: qHTS assay for small molecule antagonists of vitamin D receptor signaling (AID 588541; calls by dose curve;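 also: receptor activated by calcitriol during compound treatment; % is scaled to controls: 0 for no effect and ±100 for the full control effect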); details: HEK293T VDR-UAS-bla, beta-lactamase ratio, antagonist mode; series mostly up to 76.7 µM
Procedure, shortened: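 Antagonist-mode beta-lactamase reporter assay: HEK293T VDR-UAS-bla cells were exposed to titrated compound alongside 1-alpha,25-dihydroxyvitamin D3 at 3 nM final for 16 h. Values were normalized to the 50 nM agonist control and DMSO basal, with IC50 and efficacy from Hill equation fits.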

[11] = qHTS assay for small molecule agonists of retinoid X receptor alpha signaling (AID 588544; calls by dose curve;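 as to activation: 0% = DMSO basal wells and 100% = reference agonist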); details: HEK293T RXRa-UAS-bla, beta-lactamase reporter, 18 h; 530 nm emission
[12] = target: Retinoic acid receptor RXR-alpha (Homo sapiens) (UniProt P19793); assay: as above; details: HEK293T RXRa-UAS-bla, beta-lactamase reporter, 18 h; series mostly up to 76.7 µM
[13] = target: Thyroid hormone receptor beta (Homo sapiens) (UniProt P10828); assay: qHTS assay for small molecule agonists of thyroid hormone receptor beta signaling (AID 588545; calls by dose curve;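 also: 0% = DMSO only and 100% = 10 nM T3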); details: TR-UAS-bla GripTite HEK 293, beta-lactamase ratio, agonist mode, 18 h; series mostly up to 76.7 µM
Procedure, shortened: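 Stimulation of a TR-driven beta-lactamase reporter was quantified in GripTite HEK 293 cells. Compound series ran for 18 hrs; curves were normalized to T3 and DMSO controls and fitted to yield EC50.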

[14] = qHTS assay for small molecule agonists of the antioxidant response element (ARE) signaling pathway measured by Nrf2-dependant transcriptional activity (AID 720636; active = well fitted curve in the direction sought with a large enough effect in the repeat runs; an effect the other way counts as inactive or inconclusive;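 also: HepG2 cells with an ARE-driven luciferase reporter; % of control where 0% means no effect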); details: ARE-luc HepG2, Nrf2 luciferase reporter, 16 h; series mostly up to 92.4 µM
Procedure, shortened: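 Reporter gene assay, HepG2 ARE-luc: 16 hr compound, 37 C, 5% CO2; read-out luciferase luminescence.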

[15] = target: Nuclear receptor subfamily 1 group I member 2 (Rattus norvegicus) (UniProt Q9R1A7); assay: qHTS assay for small molecule activators of the rat pregnane X receptor (rPXR) signaling pathway (AID 651751; call rule not given here; also: 0% is about no effect); details: rPXR reporter cells, luciferase (One-Glo), 24 h
[16] = qHTS assay for small molecule activators of the human pregnane X receptor (PXR) signaling pathway (AID 720659; call rule not given here; also: 0% is about no effect); details: DPX-2 HepG2 CYP3A4-luciferase, 24 h; series mostly up to 92.3 µM
[17] = target: Glucocorticoid receptor (Homo sapiens) (UniProt P04150); assay: qHTS assay for small molecule antagonists of glucocorticoid receptor signaling (AID 588533; active = well fitted inhibition curve with a large enough effect in the signal ratio, with a control signal flat, not every such curve was filed as active; the % refers to the signal ratio;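 also: cells stimulated with 2 nM dexamethasone as agonist; % is scaled to controls: 0 for no effect and ±100 for the full control effect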); details: HeLa MMTV-bla, GRE beta-lactamase ratio, antagonist mode, 18 h; series mostly up to 76.8 µM
Procedure, shortened: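 Antagonist-mode qHTS: compound titrations added to GRE-bla HeLa cells, then dexamethasone 2 nM final; 18 h, 37 C. CCF4 FRET fluorescence normalized to dexamethasone and DMSO; IC50 from Hill fit.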

[18] = qHTS assay for small molecule activators of the p53 signaling pathway (AID 651743; active = well fitted activation curve with a large enough effect in the signal ratio, not every such curve was filed as active; the % refers to the signal ratio; also: % of control where 0% means no effect); details: HCT-116 p53RE-bla, beta-lactamase FRET ratio, 16 h; activation: stronger effect = higher value
Procedure, shortened: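 After 16 hours compound treatment at 37 C, HCT-116 cells stably expressing p53RE-driven beta-lactamase were loaded with LiveBLAzer B/G FRET substrate for 2 hours at room temperature. Fluorescence intensity served as the p53 activation read-out.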

[19] = qHTS assay for small molecule antagonists of retinoid X receptor alpha signaling (AID 588546; active = well fitted inhibition curve with a large enough effect in the signal ratio, with a control signal flat, not every such curve was filed as active; the % refers to the signal ratio;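 also: cells stimulated with 9-cis-retinoic acid as agonist; % is scaled to controls: 0 for no effect and ±100 for the full control effect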); details: HEK293T RXRa-UAS-bla, beta-lactamase ratio, antagonist mode; measured here: W530 green channel, cytotoxicity proxy
Procedure, shortened: (§1)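 Beta-lactamase reporter inhibition, read as CCF4 fluorescence ratio (ex 405, em 460/530 nm) after 2 h at RT. HEK293T UAS-bla cells, 2500/well, were stimulated with 9-cis-RA at 500 or 100 nM final alongside test compound for 18 h at 37 C.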

[20] = target: Retinoic acid receptor RXR-alpha (Homo sapiens) (UniProt P19793); assay: as above; details: HEK293T RXRa-UAS-bla, beta-lactamase ratio, antagonist mode
Procedure, shortened: as §1

Chain of Peroxisome proliferator-activated receptor alpha (Homo sapiens) (Q07869 whole entry, looked up): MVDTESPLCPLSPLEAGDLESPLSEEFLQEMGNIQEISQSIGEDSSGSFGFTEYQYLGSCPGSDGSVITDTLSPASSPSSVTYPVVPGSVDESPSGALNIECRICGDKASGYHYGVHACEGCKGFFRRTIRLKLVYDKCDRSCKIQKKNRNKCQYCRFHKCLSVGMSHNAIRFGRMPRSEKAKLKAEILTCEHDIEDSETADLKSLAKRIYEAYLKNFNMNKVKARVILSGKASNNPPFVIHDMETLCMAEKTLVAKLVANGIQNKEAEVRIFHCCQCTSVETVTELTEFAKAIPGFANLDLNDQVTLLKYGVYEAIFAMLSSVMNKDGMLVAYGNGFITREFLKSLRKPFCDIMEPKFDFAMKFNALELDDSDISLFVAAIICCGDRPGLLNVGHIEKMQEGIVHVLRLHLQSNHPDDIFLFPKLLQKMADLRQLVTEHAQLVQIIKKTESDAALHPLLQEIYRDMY
Chain of Glucocorticoid receptor (Homo sapiens) (P04150 whole entry, looked up): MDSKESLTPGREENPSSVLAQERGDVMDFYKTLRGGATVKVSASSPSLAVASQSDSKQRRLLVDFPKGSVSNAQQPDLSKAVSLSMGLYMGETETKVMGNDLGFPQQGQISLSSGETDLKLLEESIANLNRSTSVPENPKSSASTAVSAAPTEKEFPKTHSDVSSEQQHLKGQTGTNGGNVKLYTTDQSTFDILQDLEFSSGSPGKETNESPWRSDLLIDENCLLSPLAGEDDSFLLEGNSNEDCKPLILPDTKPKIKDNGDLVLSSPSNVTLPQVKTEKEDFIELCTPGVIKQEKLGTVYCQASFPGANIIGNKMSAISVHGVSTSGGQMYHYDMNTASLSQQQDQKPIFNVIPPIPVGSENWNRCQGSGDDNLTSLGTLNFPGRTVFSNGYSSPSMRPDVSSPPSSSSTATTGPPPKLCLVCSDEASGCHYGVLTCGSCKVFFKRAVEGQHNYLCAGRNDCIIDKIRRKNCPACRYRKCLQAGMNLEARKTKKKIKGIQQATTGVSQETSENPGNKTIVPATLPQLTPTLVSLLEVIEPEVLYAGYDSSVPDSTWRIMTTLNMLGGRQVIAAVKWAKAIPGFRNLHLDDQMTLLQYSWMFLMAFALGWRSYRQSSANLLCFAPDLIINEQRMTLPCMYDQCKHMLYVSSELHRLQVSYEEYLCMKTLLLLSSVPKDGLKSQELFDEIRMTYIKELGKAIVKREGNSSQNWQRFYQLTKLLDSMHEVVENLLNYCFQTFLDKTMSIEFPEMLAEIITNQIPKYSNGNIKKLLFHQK
Chain of Nuclear receptor subfamily 1 group I member 2 (Rattus norvegicus) (Q9R1A7 whole entry, looked up): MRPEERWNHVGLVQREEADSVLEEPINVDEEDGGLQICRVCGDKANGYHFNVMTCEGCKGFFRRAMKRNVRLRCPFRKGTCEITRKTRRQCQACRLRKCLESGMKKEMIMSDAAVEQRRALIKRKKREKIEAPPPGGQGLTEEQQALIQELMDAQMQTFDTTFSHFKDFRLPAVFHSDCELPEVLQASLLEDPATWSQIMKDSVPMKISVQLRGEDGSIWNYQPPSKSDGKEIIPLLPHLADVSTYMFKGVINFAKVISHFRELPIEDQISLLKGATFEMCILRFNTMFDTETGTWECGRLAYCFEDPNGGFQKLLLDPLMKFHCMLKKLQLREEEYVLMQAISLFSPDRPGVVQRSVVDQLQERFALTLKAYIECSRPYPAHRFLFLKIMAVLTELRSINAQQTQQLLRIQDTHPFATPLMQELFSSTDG
Chain of Thyroid hormone receptor beta (Homo sapiens) (P10828 whole entry, looked up): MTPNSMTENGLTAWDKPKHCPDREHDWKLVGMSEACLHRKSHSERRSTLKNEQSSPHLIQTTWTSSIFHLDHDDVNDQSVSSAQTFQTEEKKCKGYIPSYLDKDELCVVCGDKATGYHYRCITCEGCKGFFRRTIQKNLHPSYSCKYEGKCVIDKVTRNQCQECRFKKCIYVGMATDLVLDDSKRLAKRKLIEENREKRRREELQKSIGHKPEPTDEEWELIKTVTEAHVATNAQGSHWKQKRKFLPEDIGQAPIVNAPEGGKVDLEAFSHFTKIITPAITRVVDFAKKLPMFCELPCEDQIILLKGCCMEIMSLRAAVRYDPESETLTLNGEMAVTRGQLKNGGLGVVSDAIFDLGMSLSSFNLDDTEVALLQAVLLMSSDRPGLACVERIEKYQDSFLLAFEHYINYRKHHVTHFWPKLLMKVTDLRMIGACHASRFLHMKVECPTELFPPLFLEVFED
Chain of Retinoic acid receptor RXR-alpha (Homo sapiens) (P19793 whole entry, looked up): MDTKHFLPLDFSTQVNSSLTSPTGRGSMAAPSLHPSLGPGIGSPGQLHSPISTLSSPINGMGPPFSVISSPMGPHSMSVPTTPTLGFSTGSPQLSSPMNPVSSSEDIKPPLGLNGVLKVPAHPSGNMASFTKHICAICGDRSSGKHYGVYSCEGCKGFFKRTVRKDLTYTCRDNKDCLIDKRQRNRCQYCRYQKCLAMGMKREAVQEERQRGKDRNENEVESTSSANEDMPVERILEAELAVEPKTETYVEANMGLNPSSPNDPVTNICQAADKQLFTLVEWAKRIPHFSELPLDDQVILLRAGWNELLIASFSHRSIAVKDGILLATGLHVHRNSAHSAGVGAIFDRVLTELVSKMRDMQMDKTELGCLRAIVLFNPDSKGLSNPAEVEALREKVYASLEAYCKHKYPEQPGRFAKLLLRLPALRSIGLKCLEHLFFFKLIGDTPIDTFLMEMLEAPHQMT
Chain of Vitamin D3 receptor (Homo sapiens) (P11473 whole entry, looked up): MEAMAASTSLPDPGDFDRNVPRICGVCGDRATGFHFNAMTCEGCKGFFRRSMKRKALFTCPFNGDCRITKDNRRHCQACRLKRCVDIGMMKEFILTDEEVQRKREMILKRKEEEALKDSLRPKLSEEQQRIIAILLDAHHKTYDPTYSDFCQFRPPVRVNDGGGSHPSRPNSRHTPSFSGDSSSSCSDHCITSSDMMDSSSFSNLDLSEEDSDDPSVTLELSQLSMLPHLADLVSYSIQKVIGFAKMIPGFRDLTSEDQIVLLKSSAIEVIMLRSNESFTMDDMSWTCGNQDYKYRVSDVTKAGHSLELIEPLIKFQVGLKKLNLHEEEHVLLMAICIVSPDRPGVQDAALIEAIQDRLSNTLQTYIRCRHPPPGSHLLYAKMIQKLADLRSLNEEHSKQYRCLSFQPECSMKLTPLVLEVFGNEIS

CCCCCCCCCCCC(=O)OC
active: Potency [3] 24.3 µM | Potency [6] 35.5 µM | Potency [7] 25.1 µM | Potency [8] 28.2 µM
inactive: activation [1] -11.5% | outcome [2] | activation [4] 1.82% | max response [5] 2.34%

CCCCCCC(O)CCCCCCCCCCC(=O)O (stereo not drawn)
active: Potency [5] 31.6 µM
31.3%: max response [9]
-2.57%: max response [11]
inactive: activation [1] -3.25% | Potency [10] | outcome [2] | Potency [12] | Potency [13] | Potency [14] | max response [6] -0.036% | max response [7] -10.3% | Potency [8] | max response [15] 0.495% | outcome [16]

Oc1ccc(C(c2ccc(O)cc2)C(Cl)(Cl)Cl)cc1
inactive: activation [1] 1.17% | Potency [17] | Potency [10] | outcome [2] | Potency [13] | activation [18] -3.4% | activation [4] 10% | max response [5] -1.42% | Potency [14] | max response [6] -3.02% | max response [7] -13.2% | Potency [8] | max response [15] 2.83%
active: Potency [3] 54.5 µM

COC(=O)CSc1cc(N=c2sc(=O)n3n2CCCC3)c(F)cc1Cl
inactive: activation [1] -2.45% | Potency [17] | Potency [10] | outcome [2] | Potency [13] | activation [4] -2.58% | max response [5] 0.865% | Potency [14] | max response [6] 8.69% | max response [7] 4.83%

CC(C)(C)[C@H](O)[C@H](Cc1ccc(Cl)cc1)n1cncn1
inactive: activation [1] -0.93% | Potency [17] | Potency [10] | outcome [2] | Potency [12] | Potency [13] | max response [20] -30.2% | activation [18] -1.23% and -2.31% | max response [6] -1.92% and -9.33% | max response [7] -20.8% and -24.1% | Potency [8]
-4.23%: max response [11]
27.4%: max response [9]
9.09%: max response [19]

CCCCCCCCCCCCO
-2.04%: max response [19]
-12.2%: max response [11]
3.59%: max response [9]
inactive: Potency [10] | outcome [2] | Potency [12] | Potency [13] | max response [20] 8.28% | Potency [3] | activation [4] 2.81% | max response [5] -0.593% | max response [6] -4.36% | max response [7] -11.9% | Potency [8] | max response [15] 1.35% | outcome [16]

CC(C)(C)c1ccc(C(=O)O)cc1
0.0983%: max response [11]
29.8%: max response [9]
-7.4%: max response [19]
inactive: activation [1] -3.04% | Potency [17] | Potency [10] | outcome [2] | Potency [12] | Potency [13] | max response [20] -3.02% | activation [18] -4.37% | max response [5] -0.433% | Potency [14] | max response [6] 14.5% | max response [7] -3.22% | Potency [8] | max response [15] -0.15% | outcome [16]

CCCCCCOCCOCCO
-32.9%: max response [9]
-8.61%: max response [11]
inactive: activation [1] -12.5% | Potency [17] | Potency [12] | Potency [13] | max response [20] 2.18% | Potency [14] | max response [6] -7.8% | max response [7] -5.42% | Potency [8] | max response [15] -1.74% | outcome [16]
-13.6%: max response [19]
